This is a sample that favours compounds with a hit; in the whole collection about 12% have one here.
HP1b binding inh: HTS for Inhibitors of HP1-beta Chromodomain Interactions with Methylated Histone Tails; AID 540317, 2011; Potency, µM (titrated, usually from 114 µM), inactives show at the highest dose activity change, negative = inhibition, hits mostly inhibitors; hit rate 0.56% among 390,000; AlphaScreen HP1-beta / biotin-H3K9me3 peptide binding; Chromobox protein homolog 1 (Homo sapiens), P83916; note: nearly all actives have a fitted effect of over 70% in size
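Compound inhibition of the preformed complex between 50 nM HP1-beta and 50 nM biotinylated H3K9me3 peptide was read by AlphaScreen. Buffer was PBS pH 7.4 with 0.01% Tween-20. Incubations ran 30 min at room temperature, with 10 ug/mL donor/acceptor beads.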
G9a inh: qHTS Assay for Inhibitors of Histone Lysine Methyltransferase G9a; Histone-lysine N-methyltransferase EHMT2 (Homo sapiens), Q96KQ7; G9a H3K9 monomethylation, AlphaScreen, 2 h; Potency, µM (highest dose often 102 µM), without a hit: at the highest dose activity, negative = inhibition, most hits filed as inhibitors; hit rate 8.8% among 350,000; AID 504332, 2011; note: % is set by controls: 0 for no effect and ±100 for the full control effect; nearly all actives have a fitted effect of over 75% in size
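Using a bead-based AlphaScreen, monomethylated H3K9 product from 2 h room-temperature reactions (G9a 20 nM, peptide 500 nM, SAM 20 uM) was detected with 0.5 ug/mL rabbit anti-H3K9me1 antibody.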
L3MBTL1 block: qHTS Assay for the Inhibitors of L3MBTL1 | AlphaScreen L3MBTL1–H3K9me1 peptide binding | Potency, µM (titrated, usually from 57.1 µM), for inactives: at the highest dose activity, negative = inhibition, actives largely listed as inhibitors | hit rate 0.66% among 230,000 | AID 485360, 2010; note: % is set by controls: 0 for no effect and ±100 for the full control effect; nearly all actives have a fitted effect of over 60% in size
Target sequence (Q9Y468 whole entry, looked up): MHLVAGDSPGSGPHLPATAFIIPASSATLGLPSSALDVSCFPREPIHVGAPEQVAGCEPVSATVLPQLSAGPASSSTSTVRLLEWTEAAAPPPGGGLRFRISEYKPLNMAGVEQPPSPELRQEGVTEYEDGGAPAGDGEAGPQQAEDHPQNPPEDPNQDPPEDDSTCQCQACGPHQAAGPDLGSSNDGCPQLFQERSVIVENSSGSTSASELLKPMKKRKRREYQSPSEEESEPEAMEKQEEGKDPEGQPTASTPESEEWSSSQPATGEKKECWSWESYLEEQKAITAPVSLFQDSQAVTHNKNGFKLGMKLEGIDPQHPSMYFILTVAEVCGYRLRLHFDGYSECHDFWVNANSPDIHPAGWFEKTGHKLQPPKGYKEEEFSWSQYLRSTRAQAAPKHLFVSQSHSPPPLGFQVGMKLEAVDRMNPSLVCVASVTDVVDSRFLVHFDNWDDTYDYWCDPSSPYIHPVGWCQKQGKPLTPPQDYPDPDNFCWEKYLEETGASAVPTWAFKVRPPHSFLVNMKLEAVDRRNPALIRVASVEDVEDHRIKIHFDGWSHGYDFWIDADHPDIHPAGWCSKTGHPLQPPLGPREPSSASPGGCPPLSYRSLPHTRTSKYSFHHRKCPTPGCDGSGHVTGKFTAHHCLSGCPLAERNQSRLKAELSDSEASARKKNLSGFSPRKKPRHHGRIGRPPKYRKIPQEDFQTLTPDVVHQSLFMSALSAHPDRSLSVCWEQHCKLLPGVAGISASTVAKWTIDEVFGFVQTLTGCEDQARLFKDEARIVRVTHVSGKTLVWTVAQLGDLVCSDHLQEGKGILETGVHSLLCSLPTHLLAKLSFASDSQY
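AlphaScreen assay: L3MBTL1 (50 nM final) was preincubated 30 min at room temperature with biotinylated H3(1-15)K9me1 peptide (75 nM final), then 30 min with library compounds; streptavidin donor and nickel chelate acceptor beads (10 ug/mL final) added, 30 min dark.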
JMJD2A Tudor: qHTS Assay for Inhibitors of JMJD2A-Tudor Domain; Lysine-specific demethylase 4A (Homo sapiens), O75164; AlphaScreen JMJD2A-Tudor / H3K4me3 peptide binding; Potency, µM (doses to about 114 µM), for inactives: top-dose activity change, negative = inhibition, usual class: inhibitors; hit rate 4.4% among 390,000; note: % is set by controls: 0 for no effect and ±100 for the full control effect; nearly all actives have a fitted effect of over 50% in size
Sfp inh: qHTS Assay for Inhibitors of Bacillus subtilis Sfp phosphopantetheinyl transferase (PPTase). 4'-phosphopantetheinyl transferase ffp (Bacillus subtilis), Q9F4F7. Biochemical Sfp PPTase activity, qHTS. Potency, µM, without a hit: largest response in the series, negative = inhibition, usual class: inhibitors. hit rate 3.5% among 310,000. AID 1490, 2009;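 note: the enzyme is Sfp with the accession as filed and its product quenches rhodamine fluorescence; 0% = enzyme reaction without inhibitor and -100% = no enzyme wells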
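Fluorescence-quenching assay: 15 nM Sfp-PPTase preincubated 15 min at room temperature with compound, then 5 uM rhodamine-CoA and 12.5 uM BHQ-2-labelled YbbR peptide added. Fluorescence (ex 525/em 598 nm) read at start and after 30 min; difference gives rate.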
BAZ2B inh: qHTS Assay for Inhibitors of BAZ2B; Bromodomain adjacent to zinc finger domain protein 2B (Homo sapiens), Q9UIF8; AlphaScreen BAZ2B-H3K14Ac peptide displacement; Potency, µM (highest dose often 114 µM), for the others: at the highest dose activity change, negative = inhibition, hits mostly inhibitors; hit rate 4.4% among 360,000; AID 504333, 2011; note: % is set by controls: 0 for no effect and ±100 for the full control effect; nearly all actives have a fitted effect of over 60% in size
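Compounds, titrated to a top concentration of 110 uM, were incubated 30 min at room temperature with preformed BAZ2B/acetyl-K14 H3 peptide complex (50 nM each). Proximity signal was measured by AlphaScreen after 20 min with beads.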
* marks the source's active call; other numbers are inactive results; ? = inconclusive; / = no result given; ! = repeats disagree; [ ] = dose if it differs, or a comment. Calls come from the whole dose curve; as a rule, active = well fitted curve in the direction sought with a large enough effect; inconclusive = small, poorly fitted or top-dose-only effect, or another doubt; inactive = no such curve, though single readings can be large; an effect the other way counts as inactive or inconclusive. Potency is the fitted concentration of half-maximal effect.

SMILES	HP1b binding inh	G9a inh	L3MBTL1 block	JMJD2A Tudor	Sfp inh	BAZ2B inh
COc1ccc(C)cc1NC(=O)CN1CCN(CC(=O)Nc2ccccc2F)CC1	52.3%	39.8µM*!	3.7%	9.1%	16.7%	-2.1%
Cn1c(O)c(/C=N/Nc2ccccc2)c(=O)n(C)c1=O	18.5%	3.98µM*	-2.2%	?	56.2µM*	-23.5%
COc1ccc(N2C(=O)NC(=O)/C(=C/c3cccc(OC(=O)c4cccs4)c3)C2=O)cc1Cl	2.4%	10µM*	-12.3%	-13.4%	?	79.4µM*
COc1ccc2c(c1)[C@@]13CCCCC1[C@@H](C2)N(C)CC3 (stereo partly specified)	/	-37.4%[2.33 µM]	/	/	-6.6%	/
O=C1NC(=O)N(c2ccc3c(c2)OCO3)C(=O)/C1=C/c1ccsc1	35.8%	?	-1.1%	-5.5%	39.8µM*	-5.6%
N#CN=C1SCCN1Cc1ccc(Cl)nc1	/	/	/	/	7.1%	/
CC(OC(=O)COc1ccc(Nc2ccccc2)cc1)C(=O)N(C)c1ccccc1 (stereo unspecified)	?	39.8µM*	?	35.5µM*	/	22.4µM*
CC1CCN(S(=O)(=O)c2ccc(NN=C(C#N)C#N)cc2)CC1	/	?	/	/	15.6%	44.7µM*
O=C(Oc1ccccc1)N1CCC[C@@]2(CCN(Cc3nccs3)C2)C1	/	-6.4%[12.7 µM]	/	/	19.8%	/
Oc1ccc(CC2CC3CCN2CC3)cc1O (stereo unspecified)	-29.6%	?	-2.1%	28.2µM*	-29.5%	-2.3%
N#CC(C#N)=Cc1ccc(O)c(O)c1	2.5%	8.44µM*	22.4µM*	?	39.8µM*	79.4µM*
CC(Cc1cccc(C(F)(F)F)c1)NCCCc1ccccc1 (stereo unspecified)	/	16.3%[59 µM]	/	/	-0.9%	/
Cc1cccc(N2C(=O)NC(=O)/C(=C\c3ccc4c(c3)CCCN4Cc3ccccc3)C2=O)c1	14.5%	?	-8.6%	-23.7%	44.7µM*	?
CCN1C[C@]2(COC)CC[C@H](OC)[C@@]34C5C[C@@H]6[C@@H](OC)C[C@@]7(OCO[C@@]7([C@@H](O)C23)[C@@H]14)C5[C@H]6OC (stereo partly specified)	/	47.7%[59 µM]	/	/	7.3%	/
O=CN1CCCCC1C1CC[C@H]2CCCCN2C1 (stereo partly specified)	/	/	/	/	-14.8%	/
CCCCCSc1cc(OC)c(CCN(C)C)cc1OC	?	3.5%[59 µM]	2.9%	?	-11.7%	44.7µM*
COc1cc2c3cc1Oc1c(OC)c(OC)cc4c1[C@H](Cc1ccc(cc1)Oc1cc(ccc1O)C[C@H]3N(C)CC2)N(C)CC4	-12.4%	/	-0.5%	?	/	/
C[C@H]1CC[C@@]2(NC1)O[C@@H]1C[C@H]3[C@@H]4CC[C@@H]5C[C@@H](O)CC[C@@]5(C)[C@@H]4CC[C@]3(C)[C@@H]1[C@@H]2C	/	3.6%[21.5 µM]	/	/	16.7%	/
c1ccc(-c2cc3c(nc2-c2ccccc2)CCNC3)cc1	/	/	/	/	11.8%	/
Cc1ccc(N2C(=O)NC(=O)C3(Cc4ccccc4N4CCN(c5ccccc5)CC43)C2=O)cc1 (stereo unspecified)	14.0%	7.08µM*	-4.4%	-33.3%	-12.2%	-32.4%
CC(=O)O[C@H]1C[C@H](O[C@H]2[C@@H](O)CC(O[C@H]3[C@@H](O)C[C@H](O[C@H]4CC[C@@]5(C)[C@H](CC[C@@H]6[C@@H]5CC[C@]5(C)[C@@H](C7=CC(=O)OC7)CC[C@]65O)C4)O[C@@H]3C)O[C@@H]2C)O[C@H](C)[C@H]1O[C@@H]1O[C@H](CO)[C@@H](O)[C@H](O)[C@H]1O (stereo partly specified)	/	-6.0%[12.7 µM]	/	/	11.1%	/
CC(C)NC(=O)N1CC[C@@]2(CCCNC2)C1	/	-14.1%[12.7 µM]	/	/	-1.2%	/
CCC(C(N)=O)N1CCCC1=O (stereo unspecified)	/	26.9%[59 µM]	/	/	-1.2%	/
COC(=O)c1ccc(Cl)c(NC(=O)CN2CCN(Cc3ccccc3)CC2)c1	26.5%	11.2µM*	29.7%[11.4 µM]	-9.0%	4.3%	4.1%
O=C1CCC[C@H]2[C@H]3CCCN4CCCC(=CN12)[C@@H]34	/	/	/	/	-17.0%	/
SMILES	HP1b binding inh	G9a inh	L3MBTL1 block	JMJD2A Tudor	Sfp inh	BAZ2B inh
O=C1NC(=O)C(=Cc2cn(CCOc3ccc4c(c3)OCO4)c3ccccc23)C(=O)N1	38.3%	?	/	-24.4%	-14.0%	-7.9%
CN1CCc2nc3sc(C(=O)NC4CC4)c(N)c3cc2C1	17.2%	8.91µM*	-24.2%	?	31.6µM*	?
Cc1cc(C)cc(Oc2nc3ccccn3c(=O)c2/C=C(\C#N)c2nc3ccccc3s2)c1	49.7%	3.55µM*	/	-11.7%	/	-17.9%
NC1CCCCC1N=Cc1c(O)n(CCc2ccc(F)cc2)c(=O)[nH]c1=O (stereo unspecified)	25.1%	1µM*	-1.9%	-19.6%	2.5%	44.7µM*
O=C(Oc1ccccc1)N1CCC2(CCN(Cc3ccccc3)CC2)CC1	/	8.4%[12.7 µM]	/	/	11.1%	/
CCOC(=O)CSCCOc1ccc(C=C2C(=O)NC(=O)NC2=O)cc1OC	31.4%	22.4µM*	-15.5%	-18.9%	-84.7%	?
CC(C)n1c(=O)c(C=Nc2cccc([N+](=O)[O-])c2)c(O)n(CCc2ccccc2)c1=O	-6.6%	10µM*	-17.1%	?	-3.9%	?
CCN(CC)CCOc1ccccc1C(=O)CCc1ccccc1	/	?	/	/	21.5%	/
CN[C@H](CC(C)C)C(=O)N[C@H]1C(=O)N[C@@H](CC(N)=O)C(=O)N[C@@H]2C(=O)N[C@H]3C(=O)N[C@H](C(=O)N[C@H](C(=O)O)c4cc(O)cc(O)c4-c4cc3ccc4O)[C@H](O)c3ccc(c(Cl)c3)Oc3cc2cc(c3O[C@@H]2O[C@H](CO)[C@@H](O)[C@H](O)[C@@H]2O[C@H]2C[C@](C)(N)[C@H](O)[C@H](C)O2)Oc2ccc(cc2Cl)[C@H]1O	/	1.5%[59 µM]	/	/	/	/
CCOC(=O)c1sc(/N=C/c2c(O)n(-c3cccc(C)c3)c(=O)[nH]c2=O)c(C#N)c1C	?	-20.1%[59 µM]	4.0%	50.1µM*	?	0.8%
COc1ccc(CNCCc2c(C)[nH]c3ccc(OC(F)(F)F)cc23)c(OC)c1	?	44.7µM*	/	17.8µM*	?	56.2µM*
Cc1cccc(-n2c(C)nc3ccccc3c2=O)c1C	11.5%	-8.1%[0.501 µM]	8.0%	-23.5%	20.0%	13.3%
COc1cc2c(cc1OC)-c1c(OC)c(OC)cc3c1[C@H](C2)[N+](C)(C)CC3	-5.6%	14.1µM*	1.9%	?	-0.1%	-30.4%
CN1C[C@@H](CS(=O)(=O)N(C)C)C[C@@H]2c3cccc4c3c(cn4C)C[C@H]21	/	18.6%[12.7 µM]	/	/	/	/
c1ccc2c(c1)[nH]c1cnccc12	51.7%	81.1%[59 µM]	-4.5%	-23.4%	-13.6%	14.1%
